# PubChem BioAssay
# Results filed as inconclusive are left out. Calls of active or inactive are those of the source.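 Rule for the calls, unless noted: active = normalized viability below 100% at a tested concentration; inactive = the rest.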
# Key:
# [1] = growth inhibition of DIPG glioma cells, dose response, cell-based, SU-DIPG-XVII, MIPE5.0, CellTiter-Glo, qHTS (AID 1347060; cut-off not given, nearly all actives have AC50 up to about 26 µM;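 for AC50: cells exposed to compound for 48 hours before viability readout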); conditions: SU-DIPG-XVII viability, CellTiter-Glo ATP luminescence
# [2] = growth inhibition of DIPG glioma cells, dose response, cell-based, SU-DIPG-XIII, MIPE4.0, CellTiter-Glo, qHTS (AID 1347061; cut-off not given, nearly all actives have AC50 up to about 37 µM;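 note: cells exposed to compound for 48 hours before readout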); conditions: SU-DIPG-XIII viability, CellTiter-Glo ATP luminescence
# [3] = growth inhibition of DIPG glioma cells, dose response, cell-based, JHH-DIPG-1, MIPE4.0, CellTiter-Glo, qHTS (AID 1347062; cut-off not given, nearly all actives have AC50 up to about 27 µM;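 for AC50: cells exposed to compound for two days before readout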); conditions: JHH-DIPG-1 viability, CellTiter-Glo ATP luminescence
# [4] = growth inhibition of DIPG glioma cells, dose response, cell-based, SU-DIPG-IV, MIPE4.0, CellTiter-Glo, qHTS (AID 1347063; cut-off not given, nearly all actives have AC50 up to about 30 µM;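 note: compound exposure lasted 48 hours before the viability readout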); conditions: SU-DIPG-IV viability, CellTiter-Glo ATP luminescence
# [5] = growth inhibition of DIPG glioma cells, dose response, cell-based, SU-DIPG-XIII, MIPE5.0, CellTiter-Glo, qHTS (AID 1347064; cut-off not given, nearly all actives have AC50 up to about 23 µM;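 for AC50: cells exposed to compound for 48 hours before the viability read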); conditions: SU-DIPG-XIII viability, CellTiter-Glo ATP luminescence
# [6] = viability loss in pontine glioma line – cell-based, SU-DIPG-XXV, MIPE5.0, CellTiter-Glo, qHTS, dose response (AID 1347065; cut-off not given, nearly all actives have AC50 up to about 26 µM;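 note: cells exposed to compound for 48 hours before ATP readout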); conditions: CellTiter-Glo ATP luminescence
# [7] = JHH-DIPG-1 glioma cell viability, MIPE5.0 library, CellTiter-Glo luminescence, qHTS (AID 1347067; cut-off not given, nearly all actives have AC50 up to about 26 µM;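 note: cells exposed to compound for 48 hours before readout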); conditions: JHH-DIPG-1 glioma viability, CellTiter-Glo ATP luminescence
# [8] = SU-DIPG-XXV glioma cell viability, MIPE5.0 library, qHTS (AID 1347068; cut-off not given, nearly all actives have IC50 up to about 30 µM;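 for IC50: cells exposed to compound for 48 hours before viability readout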)
# [9] = modifiers of HSF1 nuclear foci, imaging, Selleck Cancer Library (AID 1347162; in the data active = plate-normalised HSF1 focus index below about 0.46); conditions: human cells, at 10 µM; SSMD: measured here: HSF1 foci SSMD mean; cell count: measured here: cell number; plate-normalised HSF1 focus index: stronger effect = lower value
# [10] = ovarian cancer cell viability with rucaparib, profiling panel, oncology-focused library, rucaparib conditional (AID 1508598); conditions: patient-derived ovarian cancer cells, CellTiter-Glo viability, 144 h, stronger effect = lower value
# [11] = LFS_MB_P medulloblastoma growth inhibition, cell-based, chromothripsis tumors, cisplatin or BGB combos (AID 1671449; in the data active = inhibition above about 80%;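 note: cells exposed for 96 hours; 0% = vehicle DMSO and 100% = killing by high DMSO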); conditions: LFS_MB_P medulloblastoma cells
# [12] = HDN33 neuroblastoma growth inhibition, cell-based, chromothripsis tumors, cisplatin or BGB combos (AID 1671450; in the data active = inhibition above about 80%;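 note: cells exposed to compound for four days; 0% = vehicle DMSO and 100% = cell killing by high DMSO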); conditions: HDN33 neuroblastoma cells, stronger effect = higher value
# [13] = ICB984 medulloblastoma cell growth inhibition, synergistic combos for chromothripsis tumors, cisplatin or BGB combos (AID 1671451; call rule not given here;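 note: cells exposed for 96 hours before readout; 0% = vehicle DMSO and 100% = killing by high DMSO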); conditions: ICB984 medulloblastoma cells, drug combinations, stronger effect = higher value
# [14] = HTB85 osteosarcoma cell growth inhibition, synergistic combos for chromothripsis tumors, BGB or cisplatin IC20 combos (AID 1671453; in the data active = inhibition above about 80%;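 note: cells exposed for 96 hours before readout; 0% = vehicle DMSO and 100% = high DMSO killing control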); conditions: HTB85 osteosarcoma cells, drug combinations, stronger effect = higher value
# [15] = MDA-MB-436 breast carcinoma cell growth inhibition, synergistic combos for chromothripsis tumors, BGB or cisplatin combos (AID 1671458; call rule not given here;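 note: cells exposed for 96 hours; 0% = vehicle DMSO and 100% = killing by high DMSO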); conditions: MDA-MB-436 breast carcinoma growth inhibition, drug combinations, stronger effect = higher value
# [16] = growth inhibition of BT084 medulloblastoma cells, cell-based, ICGC_MB145, cisplatin and BGB IC40 combos (AID 1671461; in the data active = inhibition above about 80%;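 note: cells exposed to drugs for 96 hours; 0% = vehicle DMSO and 100% = high DMSO full killing control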); conditions: drug combinations, stronger effect = higher value
# [17] = growth inhibition of RCMB18 medulloblastoma cells, cell-based, cisplatin and BGB IC40 combos (AID 1671462; in the data active = inhibition above about 80%;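 note: cells exposed to compound for four days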); conditions: stronger effect = higher value
# [18] = sensitizers of A549 cells to miR-34 induction, primary screen, imaging, A549 dox-inducible miR-34, nuclei and caspase counts (AID 1347080;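 active = compounds whose cell count with miR-34 switched on is under 0.7 times the count with it off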); conditions: A549 miR-34 inducible, Hoechst nuclei count, 48 h
# [19] = survival rescue of mitochondrial mutant cells in low glucose, primary screen, MELAS cybrids, Rieske KO mouse fibroblasts, CellTiter-Glo (AID 1508586;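 active = mean z-score across replicates of 1.96 or higher in either the MELAS or the Rieske mutant cell line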;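 note: z relative to plate mean and SD of compound and empty wells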)
smiles,measurement,setting,value
CCCCc1nc2cc(/C=C/C(=O)NO)ccc2n1CCN(CC)CC,AC50,[1],1.66 µM (active)
same,AC50,[2],14.8 µM (active)
same,AC50,[3],296 nM (active)
same,AC50,[4],14.8 nM (active)
same,AC50,[5],1.32 µM (active)
same,AC50,[6],332 nM (active)
same,AC50,[7],1.05 µM (active)
same,IC50,[8],13.2 µM (active)
same,SSMD,[9],-1.52
same,cell count,[9],7710
same,plate-normalised HSF1 focus index,[9],0.904 (inactive)
same,viability,"[10]; at 0.000305 µM, OCI-C5x cells, with rucaparib 10 µM, 100% = cells with rucaparib alone",109% (inactive)
same,viability,"[10]; at 0.000305 µM, OCI-C5x cells, without rucaparib",111% (inactive)
same,viability,"[10]; at 0.000305 µM, OCI-P5x cells, with rucaparib 20 µM, 100% = cells with rucaparib alone",93.3% (active)
same,viability,"[10]; at 0.000305 µM, OCI-P5x cells, without rucaparib",99.3% (active)
same,viability,"[10]; at 0.00122 µM, OCI-C5x cells, with rucaparib 10 µM, 100% = cells with rucaparib alone",115% (inactive)
same,viability,"[10]; at 0.00122 µM, OCI-C5x cells, without rucaparib",116% (inactive)
same,viability,"[10]; at 0.00122 µM, OCI-P5x cells, with rucaparib 20 µM, 100% = cells with rucaparib alone",98.6% (active)
same,viability,"[10]; at 0.00122 µM, OCI-P5x cells, without rucaparib",104% (inactive)
same,viability,"[10]; at 0.00488 µM, OCI-C5x cells, with rucaparib 10 µM, 100% = cells with rucaparib alone",117% (inactive)
same,viability,"[10]; at 0.00488 µM, OCI-C5x cells, without rucaparib",117% (inactive)
same,viability,"[10]; at 0.00488 µM, OCI-P5x cells, with rucaparib 20 µM, 100% = cells with rucaparib alone",95.5% (active)
same,viability,"[10]; at 0.00488 µM, OCI-P5x cells, without rucaparib",107% (inactive)
same,viability,"[10]; at 0.0195 µM, OCI-C5x cells, with rucaparib 10 µM, 100% = cells with rucaparib alone",110% (inactive)
same,viability,"[10]; at 0.0195 µM, OCI-C5x cells, without rucaparib",117% (inactive)
same,viability,"[10]; at 0.0195 µM, OCI-P5x cells, with rucaparib 20 µM, 100% = cells with rucaparib alone",93.4% (active)
same,viability,"[10]; at 0.0195 µM, OCI-P5x cells, without rucaparib",104% (inactive)
same,viability,"[10]; at 0.0781 µM, OCI-C5x cells, with rucaparib 10 µM, 100% = cells with rucaparib alone",96.7% (active)
same,viability,"[10]; at 0.0781 µM, OCI-C5x cells, without rucaparib",123% (inactive)
same,viability,"[10]; at 0.0781 µM, OCI-P5x cells, with rucaparib 20 µM, 100% = cells with rucaparib alone",88.6% (active)
same,viability,"[10]; at 0.0781 µM, OCI-P5x cells, without rucaparib",95.7% (active)
same,viability,"[10]; at 0.313 µM, OCI-C5x cells, with rucaparib 10 µM, 100% = cells with rucaparib alone",92.4% (active)
same,viability,"[10]; at 0.313 µM, OCI-C5x cells, without rucaparib",91.7% (active)
same,viability,"[10]; at 0.313 µM, OCI-P5x cells, with rucaparib 20 µM, 100% = cells with rucaparib alone",68.3% (active)
same,viability,"[10]; at 0.313 µM, OCI-P5x cells, without rucaparib",76.5% (active)
same,viability,"[10]; at 1.25 µM, OCI-C5x cells, with rucaparib 10 µM, 100% = cells with rucaparib alone",28.3% (active)
same,viability,"[10]; at 1.25 µM, OCI-C5x cells, without rucaparib",21.2% (active)
same,viability,"[10]; at 1.25 µM, OCI-P5x cells, with rucaparib 20 µM, 100% = cells with rucaparib alone",26.6% (active)
same,viability,"[10]; at 1.25 µM, OCI-P5x cells, without rucaparib",43.4% (active)
same,viability,"[10]; at 5 µM, OCI-C5x cells, with rucaparib 10 µM, 100% = cells with rucaparib alone",4.57% (active)
same,viability,"[10]; at 5 µM, OCI-C5x cells, without rucaparib",5.34% (active)
same,viability,"[10]; at 5 µM, OCI-P5x cells, with rucaparib 20 µM, 100% = cells with rucaparib alone",1.32% (active)
same,viability,"[10]; at 5 µM, OCI-P5x cells, without rucaparib",2.31% (active)
same,inhibition,"[11]; at 0.5 µM, stronger effect = higher value",-27.6% (inactive)
same,inhibition,"[11]; measured here: combination with BGB IC20, at 0.005 µM",-13.5%
same,inhibition,"[11]; measured here: combination with BGB IC40, at 0.005 µM",75.4%
same,inhibition,"[11]; measured here: combination with BGB IC40, at 0.05 µM",-21.7%
same,inhibition,"[11]; measured here: combination with cisplatin, at 0.5 µM, stronger effect = higher value",-26%
same,inhibition,"[11]; measured here: combination with cisplatin, at 5 µM, stronger effect = higher value",104%
same,inhibition,"[12]; BGB combo, at 5 µM",99.5%
same,inhibition,[12]; at 0.5 µM,64.3% (inactive)
same,inhibition,"[12]; cisplatin combo, at 5 µM",99.9%
same,inhibition,"[12]; measured here: with BGB IC20 combination, at 0.5 µM",57.9%
same,inhibition,"[12]; measured here: with cisplatin IC20 combination, at 0.5 µM",71.1%
same,inhibition,"[12]; single agent, at 5 µM",99.8%
same,inhibition,"[13]; BGB IC20 combo, at 0.005 µM",7.49%
same,inhibition,"[13]; BGB IC40 combo, at 0.005 µM",-8.13%
same,inhibition,"[13]; BGB IC40 combo, at 0.05 µM",90.2%
same,inhibition,[13]; at 0.5 µM,-30.3% (inactive)
same,inhibition,"[13]; cisplatin combo, at 0.05 µM",90.2%
same,inhibition,"[13]; cisplatin combo, at 0.5 µM",-38.4%
same,inhibition,"[13]; cisplatin combo, at 5 µM",-16.6%
same,inhibition,"[13]; measured here: 5 uM single agent, at 5 µM",-44.4%
same,inhibition,[14]; at 0.5 µM,60.4% (inactive)
same,inhibition,"[14]; measured here: with BGB IC20, at 0.5 µM",56%
same,inhibition,"[14]; measured here: with BGB IC20, at 5 µM",99.8%
same,inhibition,"[14]; measured here: with cisplatin IC20, at 0.5 µM",61.5%
same,inhibition,"[14]; measured here: with cisplatin IC20, at 5 µM",99.9%
same,inhibition,"[14]; single agent, at 5 µM",99.7%
same,inhibition,[15]; at 0.5 µM,23.8% (inactive)
same,inhibition,"[15]; measured here: BGB combination, at 0.5 µM",18.7%
same,inhibition,"[15]; measured here: BGB combination, at 5 µM",52.6%
same,inhibition,"[15]; measured here: cisplatin combination, at 0.5 µM",13.3%
same,inhibition,"[15]; measured here: cisplatin combination, at 5 µM",61.6%
same,inhibition,[16]; at 0.5 µM,51.2% (inactive)
same,inhibition,"[16]; cisplatin combination, at 0.5 µM",62.4%
same,inhibition,"[16]; cisplatin combination, at 5 µM",101%
same,inhibition,"[16]; measured here: BGB IC40 combination 0.05 uM, at 0.05 µM",-12.4%
same,inhibition,"[16]; single agent, at 5 µM",107%
same,inhibition,[17]; at 0.5 µM,35.2% (inactive)
same,inhibition,"[17]; cisplatin combo, at 5 µM",93.7%
same,inhibition,"[17]; measured here: BGB IC40 combination, at 0.05 µM",11.4%
same,inhibition,"[17]; measured here: combination with cisplatin, at 0.5 µM",47.6%
same,inhibition,"[17]; single agent, at 5 µM",89.4%
COc1cc2c(cc1OC)CN(CCc1ccc(NC(=O)c3cccc4c(=O)c5cccc(OC)c5[nH]c34)cc1)CC2,outcome,[1],inactive
same,AC50,[2],8.33 µM (active)
same,outcome,[3],inactive
same,outcome,[4],inactive
same,outcome,[5],inactive
same,outcome,[6],inactive
same,outcome,[7],inactive
same,outcome,[8],inactive
same,SSMD,[9],4.27
same,cell count,[9],6980
same,plate-normalised HSF1 focus index,[9],1.26 (inactive)
O=C1c2cccc(O)c2C(=O)c2c(O)cc(CO)cc21,outcome,[1],inactive
same,outcome,[2],inactive
same,outcome,[3],inactive
same,outcome,[4],inactive
same,outcome,[5],inactive
same,outcome,[6],inactive
same,outcome,[7],inactive
same,outcome,[8],inactive
same,fold change,"[18]; stronger effect = lower value, cell number ratio, induced over uninduced",0.954 (inactive)
same,fold change,[18]; measured here: relative caspase fold change +Dox/-Dox,0.691
same,cell count,"[18]; measured here: total cells with miR-34 induction, stronger effect = lower value",7900
same,cell count,[18]; measured here: total cells without miR-34 induction,8280
same,z-score,"[19]; MELAS cybrid survival, CellTiter-Glo 48 h, stronger effect = higher value",-0.27 (inactive)
same,z-score,"[19]; Rieske KO mouse fibroblast survival, CellTiter-Glo 72 h",0.836
